This is a sample that favours compounds with a hit; in the whole collection about 5.9% have one here.
Rtt109 HAT inh: inhibitors of C. albicans Rtt109/Vps75 HAT, primary screen, biochemical, ThioGlo CoA-SH fluorescence, plate reader. purified Rtt109/Vps75, 4 h. inhibition, % at 34.9 µM. 0.16% of 330,000 active;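 active = inhibition of at least 50% in every replicate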
ALR inh: inhibitors of human ALR sulfhydryl oxidase, primary screen, biochemical, H2O2 detection, HRP-luminol luminescence, single point; FAD-linked sulfhydryl oxidase ALR (Homo sapiens), P55789; purified ALR, DTT oxidation; inhibition, % (concentration not given with the values); 3.8% of 290,000 active; AID 485317, 2010;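 active = mean replicate inhibition above about 79%, with every replicate also reaching it, limit read from the data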
Target sequence (P55789 whole entry, looked up): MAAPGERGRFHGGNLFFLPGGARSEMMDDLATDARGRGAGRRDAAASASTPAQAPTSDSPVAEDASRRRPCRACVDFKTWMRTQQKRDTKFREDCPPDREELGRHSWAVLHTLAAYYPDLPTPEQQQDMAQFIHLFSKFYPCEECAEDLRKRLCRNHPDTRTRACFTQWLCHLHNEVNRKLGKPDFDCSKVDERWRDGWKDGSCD
ABHD5 PLIN5 PPI: ABHD5-PLIN5 interaction inhibitors, primary screen, cell lysate, split luciferase complementation, luminescence; inhibition, % at 4 µM; Split G. princeps luciferase complementation, 4 h; AID 602281, 2012; Perilipin-5 (Homo sapiens) + 1-acylglycerol-3-phosphate O-acyltransferase ABHD5 (Homo …; 0.78% of 360,000 active;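 active = inhibition above the mean inhibition across every tested compound plus 3 SD, cut at about 22% in these data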;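 note: 0% = DMSO only wells and the 100% control is not disclosed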
rCAG RNA binder: binders of r(CAG) RNA repeats, primary screen, biochemical, fluorescence; r(CAG) RNA repeat, TO-PRO-1 dye displacement fluorescence; inhibition, % at 3 µM; 1.3% of 370,000 active; AID 651821, 2012;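 active = inhibition above the plate cutoff, the mean of all test compounds on that plate plus 3 SD, cut at about 35% in these data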;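 note: 0% = DMSO alone and 100% = 100 µM mitoxantrone as full dye displacement; higher means more dye released from RNA so lower well fluorescence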
PRMT1 FP inh: PRMT1 methyltransferase inhibitors, primary screen, biochemical, fluorescence polarization. Protein arginine N-methyltransferase 1 (Homo sapiens), Q99873. inhibition, % at 2.79 µM. 1.3% of 370,000 active. AID 652257, 2013. recombinant PRMT1, activity-based probe fluorescence polarization;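 active = inhibition above about 21% made by adding two undisclosed values, limit read from the data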
LANA-H2A inh: blockers of LANA interaction with H2A/H2B – biochemical, FP readout, HTS, primary screen. inhibition, % (test concentration not listed). cell-free LANA-H2A/H2B peptide, fluorescence polarization. AID 2629, 2010. 0.6% of 320,000 active; in the data active = inhibition mostly above about 10%, no sharp cut-off; inactive = mostly below about 6.7%
* hit, by the source's call; . = no result shown.

SMILES | Rtt109 HAT inh | ALR inh | ABHD5 PLIN5 PPI | rCAG RNA binder | PRMT1 FP inh | LANA-H2A inh
COc1ccc(NCc2nnc(SCC(=O)c3ccc(C)cc3)o2)cc1 | 7.6 | -4.3 | 6.5 | 8.8 | 7.1 | -0.7
Cc1nnc(SCC(=O)NC2CCCCC2)n1-c1ccccc1 | . | . | 5.9 | 0.7 | -0.7 | .
COc1ccc(CN=Cc2c(O)[nH]c3ccccc23)cc1 | 23.6 | 99.3* | 2.1 | -2.8 | 1.7 | -0.1
CC1=C(C)/C(=N\OS(=O)(=O)c2ccccc2)C=CC1=O | 147.3* | 27.9 | 62.2* | . | . | -0.6
CCOc1ccc(N/N=C(/C#N)C(N)=O)cc1 | 13.1 | 97.7* | -2.9 | -1.4 | -4.2 | -5.8
Cc1cc(O)ccc1NC(=O)c1ccccc1 | -11.6 | 98.8* | -4.7 | -0.9 | -4.2 | 3.3
Cn1c(=O)c2c(-c3ccccc3)n(-n3cnnc3)cc2n(C)c1=O | 4.9 | 95.6* | 21.9 | 0.7 | -2.8 | 4.0
COC(=O)C1CCN(C(=O)C2CC(=O)N(c3ccc(OC)cc3)C2c2ccc(OC)cc2)CC1 (centres undefined) | . | . | . | 6.4 | -2.1 | .
CC(=O)Oc1ccc(C(=O)OCC(=O)c2c(N)n(C)c(=O)n(C)c2=O)cc1OC(C)=O | -5.5 | 98.7* | -3.7 | -2.3 | -0.3 | 8.1
COc1cc(CNc2ncc(-c3ccc(Cl)cc3)n2C)cc(OC)c1OC | -2.0 | 94.6* | 4.4 | -0.7 | 1.4 | -2.1
COc1cccc(N(CC(=O)NCC2CCCO2)C(=O)CCC(=O)Nc2nccs2)c1 (centres undefined) | -5.3 | -0.7 | -1.7 | -3.5 | 3.2 | 29.0*
Oc1ccc(-c2n[nH]c(=S)n2-c2ccc3c(c2)OCCO3)c(O)c1 | 9.4 | 85.9* | 0.9 | 18.8 | 4.4 | 0.3
Cc1ccc(C(=O)NCCN2CCC(n3c(=O)[nH]c4ccccc43)CC2)cc1 | . | . | -2.6 | -1.3 | -1.0 | .
O=C(NC1CCCC1)C1(C(=O)C2CC2)CC(c2ccccn2)=NO1 (centres undefined) | . | . | . | 0.1 | -0.7 | .
C/C(=N/NC(=O)CSc1nc2ccccc2n1C)c1ccc(O)cc1 | 2.6 | 99.0* | 4.4 | -1.1 | 1.4 | 2.5
COC(=O)[C@]12C[C@H](CC(=O)N3CCSCC3)C(=O)N(Cc3ccccc3)C1=C[C@H](COCc1ccccc1)O[C@@H]2C | . | . | . | 4.5 | 0.1 | .
CCc1nc2ccc(C(=O)NCCc3c[nH]c4ccccc34)cn2c1N(C=O)CCC(C)C | . | . | 1.3 | 1.3 | 3.7 | .
COc1ccc2nc(-c3ccc(N)cc3)[nH]c2c1 | 11.9 | 99.2* | 0.1 | 0.5 | -1.5 | 2.9
Cc1cccc(Cl)c1NC(=O)NCCCN1CCOCC1 | . | . | . | 4.9 | 2.8 | .
COc1ccc(-c2nc(CS(=O)CC(=O)NCCCN3CCOCC3)c(C)o2)cc1OC (centres undefined) | 5.8 | 99.5* | -2.6 | 2.3 | 0.9 | 2.1
Cc1cc(NC(=O)c2ccc(NS(=O)(=O)c3ccccc3F)cc2)no1 | . | . | . | 7.4 | 3.3 | .
CCC(=O)Nc1ccc(C(=O)NCCCn2ccnc2)cc1 | . | 99.6* | 2.6 | 0.5 | -1.2 | -4.9
Cc1ccc2c(c1)c1c3n2CCN(C(=O)CN2CCN(C)CC2)C3CCC1 (centres undefined) | -0.3 | 91.5* | 10.8 | 1.4 | -0.4 | -2.3
Cc1ccc(Cn2ccsc2=NC(=O)CCl)cc1 | -5.9 | 97.0* | -1.6 | -3.2 | 2.1 | -3.4
CC(C)[C@H](NC(=O)c1ccc(Cl)cc1)C(=O)Nc1cccc(S(=O)(=O)N2CCOCC2)c1 | . | . | 4.1 | 5.6 | 0.6 | .
Cc1cc(SCC(=O)c2ccc(Cl)cc2)nc(=O)[nH]1 | 5.2 | . | -21.1 | 7.8 | 13.0 | -2.8
O=C(N=C1SC2CS(=O)(=O)CC2N1c1ccc(F)cc1)C1CCCCC1 (centres undefined) | -1.6 | 5.8 | -0.5 | -2.8 | 4.7 | -4.7
C[C@@H]1CCN(C2CC2)S(=O)(=O)c2c(cccc2N2CC[C@@H](O)C2)O1 | . | . | . | 3.8 | 4.5 | .
CC(=O)CC(=O)Nc1ccc(Nc2ccccc2)cc1 | -7.6 | 99.3* | 8.2 | 2.6 | -1.5 | -1.1

From PubChem
